Consider 11 molecules from PubChem BioAssay AID720597 (Broad Institute, 2013).

Measured potencies and affinities stand elsewhere. Calls of active or inactive are those of the source.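 Rule for the calls: active = fitted half-maximal dose no more than twice the top valid tested dose, for compounds that lower signal; inconclusive = fit invalid, or curve flat with activity between -70 and -30; inactive = potency past limit, curve flat within ±30, or signal increasing.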

NAD-dependent protein deacylase sirtuin-5, mitochondrial (Homo sapiens), sequence (Q9NXA8 whole entry, looked up): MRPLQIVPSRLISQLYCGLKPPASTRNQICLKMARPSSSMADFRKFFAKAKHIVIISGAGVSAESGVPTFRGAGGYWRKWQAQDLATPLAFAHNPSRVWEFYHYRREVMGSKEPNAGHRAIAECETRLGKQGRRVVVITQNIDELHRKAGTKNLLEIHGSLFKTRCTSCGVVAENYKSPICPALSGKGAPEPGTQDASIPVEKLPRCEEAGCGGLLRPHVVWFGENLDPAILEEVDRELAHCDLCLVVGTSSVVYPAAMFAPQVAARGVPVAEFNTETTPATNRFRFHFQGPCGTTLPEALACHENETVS

The test addresses NAD-dependent protein deacylase sirtuin-5, mitochondrial (Homo sapiens) (UniProt Q9NXA8). The experiment in a line: SIRT5 deacylase inhibitors, dose response, biochemical, fluorescence imaging, cherry-pick, set 6 (AID 720597).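 Note: lower AMC signal can also come from blocking the trypsin step.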 Conditions: Purified SirT5, succinyl-peptide-AMC/trypsin fluorescence; series mostly up to 15 µM.
Regarding `COc1cccc(S(=O)(=O)N(C)C[C@H]2Oc3cc(C4=CCCCC4)ccc3S(=O)(=O)N([C@H](C)CO)C[C@@H]2C)c1`, the result was inactive.

`CCC(=O)N(C)C[C@@H]1Oc2ncc(-c3ccc(F)cc3)cc2C(=O)N([C@@H](C)CO)C[C@@H]1C`: the molecule was called inactive.

With `COc1ccccc1S(=O)(=O)N(C)C[C@@H]1Oc2cc(C#CCC(C)C)ccc2S(=O)(=O)N([C@H](C)CO)C[C@H]1C`, the call was inactive.

As to `CC(C)(C)[S@@](=O)N1Cc2cc(C(=O)O)nc(-c3cccc(-c4cccc(F)c4)c3)c2[C@H]1CCO`, the molecule was called inactive.

With `C[C@H]1CN([C@@H](C)CO)C(=O)c2ccccc2-c2ccccc2CO[C@H]1CN(C)Cc1ccc(F)cc1`, the molecule was classed as inactive.

With `C/C=C/c1ccc2c(c1)O[C@H](CN(C)Cc1cccc(F)c1)[C@H](C)CN([C@@H](C)CO)S2(=O)=O`, the molecule was classed as inactive.

Regarding `C[C@H](CO)N1C[C@H](C)[C@H](CN(C)S(C)(=O)=O)Oc2c(NC(=O)c3ccncc3)cccc2C1=O`, the molecule was called inactive.

Take `C[C@@H]1CCCCO[C@H](CN(C)Cc2ccc(C(F)(F)F)cc2)[C@H](C)CN([C@H](C)CO)C(=O)c2cc(NC(=O)c3ccncc3)ccc2O1`: the result was inactive.

As to `COc1ccc(S(=O)(=O)N(C)C[C@H]2OCCCC[C@@H](C)Oc3ccc(NS(=O)(=O)c4ccc(Cl)cc4)cc3C(=O)N([C@H](C)CO)C[C@H]2C)cc1`, the outcome was inactive.

Turning to `C[C@H]1CN([C@@H](C)CO)S(=O)(=O)c2ccc(/C=C/c3ccccc3)cc2O[C@H]1CN(C)C(=O)Nc1cc(F)ccc1F`, the molecule was classed as inactive.

As to `O=C(C[C@@H]1CC[C@@H](NC(=O)Nc2cccc(F)c2)[C@H](CO)O1)NCC1CC1`, the call was inactive.
